Experiment [1] relates to Staphylococcus aureus. To be noted: Concentration 32 ug.mL-1;; ASSAY_TEST Inhibition of Bacterial Growth; detection method Absorption (OD600); MEDIA CAMHB; plate type 384well; NBS; CORNING #3640; time 18 hr.
The test system of experiment [2] is Escherichia coli. To be noted: Concentration 32 ug.mL-1;; ASSAY_TEST Inhibition of Bacterial Growth; detection method Absorption (OD600); MEDIA CAMHB; plate type 384well; NBS; CORNING #3640; time 18 hr.

As usually defined, the Inhibition is the change of the read-out against control, counted positive when it falls.

Results with a measured potency or affinity are listed apart.

With `COc1ccc(-c2cc3c4nnc(SCC(=O)NCc5ccccc5)n4ccn3n2)cc1`, the Inhibition in experiment [1] is reported as -8.9%; in experiment [2] it was -21.63%.

Turning to `CCc1nnc2c(=O)n(CC(=O)Nc3ccc(Br)cc3F)c3ccccc3n12`, the Inhibition in experiment [1] is -3.08%; in experiment [2] it was 3.54%.

With `CCOc1ccc(NC(=O)Cn2nc3c(Oc4ccc(C)cc4)nccn3c2=O)cc1`, the Inhibition in experiment [1] is reported as 5.72%; in experiment [2], -4.41%.

As to `CCc1ccc(N(Cc2cccc(F)c2)S(=O)(=O)c2cccn3c(C)nnc23)cc1`, the Inhibition in experiment [1] is on record as 10.02%; in experiment [2], -2.48%.

For `Cc1nnc2ccc(S(=O)(=O)N(Cc3cccc(F)c3)c3ccc(Cl)cc3)cn12`, the Inhibition is 9.42% in experiment [1] and -6.55% in experiment [2].

As to `COc1ccccc1CNC(=O)Cn1nc2c(SCc3ccc(Cl)cc3)nccn2c1=O`, the values for the Inhibition in experiment [1] and in experiment [2] were 6.37% and -3.98%, respectively.

On to `COc1cccc(-n2ccn3c(SCc4ccccc4C)nnc3c2=O)c1`, for which the results for the Inhibition in experiment [1] and in experiment [2] were 11% and -3.45%, respectively.

As for `O=C(Cn1nc2c(SC3CCCCC3)nccn2c1=O)NCc1ccc(F)cc1`, the figures for the Inhibition in experiment [1] and in experiment [2] were 3.45% and -3.55%, respectively.

Turning to `N#Cc1cccc(NC(=O)CSc2nnc3c4cc(-c5ccc(F)cc5)nn4ccn23)c1`, the Inhibition in experiment [1] is 11.69%; in experiment [2], -2.69%.

Regarding `Cc1ccc(Cn2nc3c(=O)n(-c4cccc(F)c4)ccn3c2=O)cc1`, the Inhibition in experiment [1] is given as 6.58%; in experiment [2], -11.98%.

Consider `CCc1ccc(NC(=O)CSc2nnc3c(=O)n(-c4ccccc4)ccn23)cc1`, for which the values for the Inhibition in experiment [1] and in experiment [2] were 7.36% and -2.07%, respectively.

For `Cc1ccc(NC(=O)Cn2nc3ccc(SCc4ccc(Cl)cc4)nn3c2=O)cc1C`, the Inhibition in experiment [1] is recorded as 4.09%; in experiment [2], -6.92%.

The values above are taken from ChEMBL document CHEMBL4513146, “CO-ADD screening of Karazin Kharkiv National University (Ukraine) compounds”.
